Consider eight molecules from PubChem BioAssay (Tox21).

Assay [1] in a line: qHTS assay to identify small molecule antagonists of the retinoid acid receptor (RAR) signaling pathway - cell viability counter screen (AID 1159551). Further: nearly all actives have a fitted effect of over 35% in size. The essentials:
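Following overnight attachment, C3RL4 reporter cells received DMSO-dissolved compounds and then retinol (1 uM final). Six hours later at 37 C, ATP content was measured by CellTiter-Glo luminescence.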

Assay [2] is described as follows: qHTS assay to identify small molecule antagonists of the retinoic acid receptor (RAR) signaling pathway (AID 1159552; further: nearly all actives have a fitted effect of over 50% in size). The essentials:
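Quantitative HTS in C3RL4 RARE-luciferase reporter cells. Compounds were added with 1 uM (final) retinol; luminescence was read after 6 hr.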

Assay [3] can be described thus: qHTS assay to identify small molecule agonists of the retinoic acid receptor (RAR) signaling pathway (AID 1159553). Further: potency means the concentration at half of the fitted maximal effect. The essentials:
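Cell line C3RL4, RARE luciferase reporter. Treatment: compounds in DMSO, 6 hr, 37 C, 5% CO2, after overnight plating. Detection: luminescence, 30 min RT after reagent.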

Assay [4] can be described thus: qHTS assay to identify small molecule antagonists of the estrogen related receptor (ERR) signaling pathway from Tox21 library - cell viability counter screen (AID 1224834). Further: nearly all actives have a fitted effect of over 30% in size. The essentials:
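Viability readout (CellTiter-Fluor fluorescence, 30 min at 37 C) multiplexed with the ERR assay; cells treated 17.5 h at 37 C with compounds delivered in DMSO.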

Assay [5] concerns the target Luciferin 4-monooxygenase (Photinus pyralis) (UniProt P08659). The experiment in a line: qHTS assay to identify small molecule inhibitors of firefly luciferase (AID 1224835). Further: nearly all actives have a fitted effect of over 25% in size. Further: potency means the concentration at half of the fitted maximal effect. The essentials: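 Biochemical qHTS: compounds run as interplate titrations against purified firefly enzyme, with D-luciferin and ATP each at its KM concentration. Light output recorded by CCD imaging.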

A short description of assay [6]: qHTS assay to identify small molecule agonists of the constitutive androstane receptor (CAR) signaling pathway - cell viability counter screen (AID 1224836). Further: nearly all actives have a fitted effect of over 45% in size. The essentials: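 Counter screen multiplexed with the CAR reporter readout: HepG2 cells co-transfected with hCAR and the CYP2B6-2.2kb construct receive a 15-concentration compound series and 0.75 uM PK11195 (final), then CellTiter-Fluor fluorescence is read after 23 h.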

The nature of assay [7]: qHTS assay to identify small molecule antagonists of the constitutive androstane receptor (CAR) signaling pathway - cell viability counter screen (AID 1224837). Further: nearly all actives have a fitted effect of over 45% in size. The essentials: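 Fluorescence from CellTiter-Fluor served as the viability signal. Human hepatoma HepG2 cells stably bearing hCAR and CYP2B6-2.2kb received compound plus CITCO (50 nM final) for 23 hr.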
Assay [8] has as its target Nuclear receptor subfamily 1 group I member 3 (Homo sapiens) (UniProt Q14994). The experiment in a line: qHTS assay to identify small molecule antagonists of the constitutive androstane receptor (CAR) signaling pathway (AID 1224838).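 Further: HepG2 cells stably expressing hCAR with CYP2B6 luciferase reporter stimulated by CITCO; nearly all actives have a fitted effect of over 40% in size.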 In short, it runs like this: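 Quantitative HTS in double-stable HepG2-CYP2B6-hCAR cells. After 4 h plating, cells get compound (15 concentrations) and CITCO at 50 nM final, incubate 24 h at 37 C, then ONE-Glo luminescence is read.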

For assay [9] the target is unchanged. The experiment in a line: qHTS assay to identify small molecule agonists of the constitutive androstane receptor (CAR) signaling pathway (AID 1224839). Further: nearly all actives have a fitted effect of over 15% in size. Further: potency means the concentration at half of the fitted maximal effect. The essentials: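 A 15-concentration quantitative screen uses HepG2 cells co-transfected stably with human CAR and CYP2B6-2.2kb reporter. Treatment lasts 24 h with 0.75 uM PK11195 final present; ONE-Glo luminescence is the signal.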

Assay [10] in a line: qHTS assay to identify small molecule antagonists of the estrogen related receptor signaling pathway with the pleiotropic PPARgamma coactivator (PGC) from Tox21 10K library - cell viability counter screen (AID 1224840; active means well fitted cell-killing curve with a large enough effect in the repeat runs, not every such curve was filed as active; further: nearly all actives have a fitted effect of over 40% in size). In short, it runs like this: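 Compounds in DMSO, alongside positive and negative controls, were pinned onto PGC/ERR cells (2,000 per well). Exposure lasted 17.5 hours at 37 C, followed by a 30-minute CellTiter-Fluor incubation and fluorescence reading.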

The target of assay [11] is Thyrotropin receptor (Homo sapiens) (UniProt P16473). Description: qHTS assay to identify small molecule agonists of the thyroid stimulating hormone receptor (TSHR) signaling pathway (AID 1224843; calls by dose curve; further: nearly all actives have a fitted effect of over 45% in size). The essentials:
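TSHR-HEK293 cells in agonist mode, 30 min room-temperature step, then cAMP measured by competitive HTRF (cAMP-d2 with anti-cAMP cryptate) after 1 h at room temperature. Tested at 15 concentrations in triplicate.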

Assay [12] can be described thus: qHTS assay to identify small molecule agonists of the hypoxia (HIF-1) signaling pathway - cell viability counter screen (AID 1224844; calls by dose curve; further: nearly all actives have a fitted effect of over 50% in size). The essentials: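 Luminescent ATP content (CellTiter-Glo, 30 min, room temperature) served as the viability measure in HRE-bla ME-180 cells exposed to compounds for 17 hrs in low-serum medium (0.5% dialyzed FBS).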
A short description of assay [13]: qHTS assay to identify small molecule agonists of H2AX (AID 1224845; active means well fitted activation curve with a large enough effect in the signal ratio in the repeat runs, not every such curve was filed as active; the % refers to the signal ratio). In short, it runs like this:
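Wild-type CHO-K1 cells, plated overnight, exposed 3hr at 37C to 15 concentrations (0.76% DMSO final). Lysed, then HTRF anti-pH2AX (S139) cryptate and anti-H2AX-d2 antibodies, 24 hr room temperature; 665/620 nm emission read.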

Assay [14] can be described thus: qHTS assay to identify small molecule agonists of the hypoxia (HIF-1) signaling pathway (AID 1224846; active means well fitted activation curve with a large enough effect in the signal ratio in the repeat runs, not every such curve was filed as active; the % refers to the signal ratio). The essentials:
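Measured by blue/green FRET after loading CCF4-AM: beta-lactamase expressed from a hypoxia response element in ME-180 cells. Test agents were delivered in DMSO and left 17 hrs; cells had been plated 5 hrs earlier in low-serum (0.5% dialyzed FBS) medium.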

Assay [15] in a line: qHTS assay to identify small molecule agonists of H2AX - cell viability counter screen (AID 1224847; calls by dose curve; further: top concentration of the series differs between compounds; nearly all actives have a fitted effect of over 30% in size). The essentials: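 We seed wild-type CHO-K1 cells overnight, treat them for 3 hr at 37C with compounds in 15-concentration series, and quantify remaining viability by CellTiter-Glo luminescence.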
A short description of assay [16]: qHTS RealTime-Glo MT Cell Viability Assay in HepG2 cells - 24 hour (AID 1224867). Further: nearly all actives have a fitted effect of over 50% in size. In short, it runs like this:
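HepG2 suspension premixed with RealTime-Glo reagents is plated at 600 cells per well and left 5 h at 37 C/5% CO2. Compounds in DMSO then go in, and bioluminescence reflecting viable cell number is recorded over 40 h.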

Assay [17] in a line: qHTS assay to identify small molecule antagonists of the estrogen related receptor signaling pathway with the pleiotropic PPARgamma coactivator (PGC) from Tox21 10K library (AID 1224841; call rule not given here; further: actives are mostly falling curves and most rising ones were filed inactive; nearly all actives have a fitted effect of over 50% in size). The essentials: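 Compound exposure ran 18 hours at 37 C in PGC/ERR cells (2,000/well) that had first rested 6 hours in a 37 C/5% CO2 incubator. Luciferase activity was then detected with One-Glo after a 30-minute room-temperature step.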

A short description of assay [18]: qHTS assay to identify small molecule agonists of the estrogen related receptor signaling pathway with the pleiotropic PPARgamma coactivator (PGC) from Tox21 10K library (AID 1224842). Further: nearly all actives have a fitted effect of over 15% in size. The essentials: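 PGC/ERR reporter cell line, 2,000 cells per well, incubated 6 h at 37 C before 23 nL compound in DMSO was added. After 18 h at 37 C, One-Glo luminescence read following 30 min at room temperature.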

The nature of assay [19]: qHTS assay to identify small molecule antagonists of the estrogen related receptor (ERR) signaling pathway from Tox21 library (AID 1224848). Further: nearly all actives have a fitted effect of over 50% in size. The essentials:
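ERR reporter cell line (from NTP) seeded 2,000 cells/well, rested 6 h at 37 C/5% CO2, then pin-dosed with compounds in DMSO. After 18 h at 37 C, ONE-Glo added; luminescence read after 30 min at room temperature.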

Assay [20] in a line: qHTS assay to identify small molecule agonists of the estrogen related receptor (ERR) signaling pathway from Tox21 library (AID 1224849; calls by dose curve; further: nearly all actives have a fitted effect of over 15% in size). The settings on record: ERR reporter cell line, ONE-Glo luciferase, 18 h; at 92.4 µM (top of the series) unless noted. The essentials:
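We plated ERR reporter cells, waited 6 h, added compounds in DMSO by pin tool and incubated them 18 h at 37 C. ONE-Glo was then added and luminescence read after 30 min.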

A number with no mark means an inactive call. Records with an inconclusive call do not appear. Active and inactive are the calls of the source. Unless noted, the call rests on the fitted dose curve; in most records, active means well fitted curve in the direction sought with a large enough effect in the repeat runs; inconclusive means weak or mixed curves; inactive means no such curve, though single readings can be large; an effect the other way counts as inactive or inconclusive.
On the % scale 0 is the no-effect control and ±100 the full control effect.

Chain of Thyrotropin receptor (Homo sapiens) (P16473 whole entry, looked up): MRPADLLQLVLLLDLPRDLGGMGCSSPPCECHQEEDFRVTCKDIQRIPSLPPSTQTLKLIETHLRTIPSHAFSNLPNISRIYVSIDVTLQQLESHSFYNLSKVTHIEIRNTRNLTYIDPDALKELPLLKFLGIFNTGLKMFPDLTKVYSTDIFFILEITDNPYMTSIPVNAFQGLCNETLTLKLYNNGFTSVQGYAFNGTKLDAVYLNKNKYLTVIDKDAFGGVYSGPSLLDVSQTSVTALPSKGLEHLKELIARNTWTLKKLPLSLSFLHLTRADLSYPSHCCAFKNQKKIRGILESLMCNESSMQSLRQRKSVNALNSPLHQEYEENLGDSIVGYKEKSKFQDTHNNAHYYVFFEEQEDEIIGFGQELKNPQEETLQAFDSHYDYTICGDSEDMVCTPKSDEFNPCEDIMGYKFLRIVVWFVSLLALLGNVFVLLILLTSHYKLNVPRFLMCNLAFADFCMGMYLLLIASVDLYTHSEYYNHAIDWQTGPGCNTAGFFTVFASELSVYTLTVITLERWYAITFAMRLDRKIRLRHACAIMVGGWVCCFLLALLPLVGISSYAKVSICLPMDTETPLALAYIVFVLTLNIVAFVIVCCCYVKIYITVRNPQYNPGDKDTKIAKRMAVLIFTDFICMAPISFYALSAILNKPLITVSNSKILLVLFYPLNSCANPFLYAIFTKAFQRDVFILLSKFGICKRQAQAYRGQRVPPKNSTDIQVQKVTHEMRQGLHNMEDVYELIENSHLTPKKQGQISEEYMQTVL
Chain of Nuclear receptor subfamily 1 group I member 3 (Homo sapiens) (Q14994 whole entry, looked up): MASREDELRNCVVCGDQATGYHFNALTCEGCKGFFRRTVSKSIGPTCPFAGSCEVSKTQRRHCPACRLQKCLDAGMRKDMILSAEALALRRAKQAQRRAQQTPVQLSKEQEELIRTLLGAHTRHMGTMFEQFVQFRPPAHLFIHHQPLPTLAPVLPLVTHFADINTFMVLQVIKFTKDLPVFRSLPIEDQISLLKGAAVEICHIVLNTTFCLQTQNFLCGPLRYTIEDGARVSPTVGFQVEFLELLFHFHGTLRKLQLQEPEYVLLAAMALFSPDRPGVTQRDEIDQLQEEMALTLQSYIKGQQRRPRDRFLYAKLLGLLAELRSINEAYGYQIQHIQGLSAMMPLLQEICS
Chain of Luciferin 4-monooxygenase (Photinus pyralis) (P08659 whole entry, looked up): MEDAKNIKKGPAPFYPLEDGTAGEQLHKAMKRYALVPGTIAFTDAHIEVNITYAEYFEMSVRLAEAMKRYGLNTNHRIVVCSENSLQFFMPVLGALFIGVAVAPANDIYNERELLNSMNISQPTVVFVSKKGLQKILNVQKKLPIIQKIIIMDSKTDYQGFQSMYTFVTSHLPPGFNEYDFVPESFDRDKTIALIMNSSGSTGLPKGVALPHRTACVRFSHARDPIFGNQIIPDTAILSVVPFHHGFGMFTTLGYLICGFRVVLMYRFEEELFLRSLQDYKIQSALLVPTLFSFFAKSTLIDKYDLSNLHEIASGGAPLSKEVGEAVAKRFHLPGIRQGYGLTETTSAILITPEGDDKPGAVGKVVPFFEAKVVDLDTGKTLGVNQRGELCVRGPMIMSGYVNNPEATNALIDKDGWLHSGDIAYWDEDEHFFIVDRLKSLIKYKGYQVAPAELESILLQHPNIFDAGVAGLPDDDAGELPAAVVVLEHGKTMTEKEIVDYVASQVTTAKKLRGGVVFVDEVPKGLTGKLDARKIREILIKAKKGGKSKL

`Cc1ccc(Br)cc1`: the molecule was called inactive in assay [1], in [2], in assay [4], in assay [6], in [7] and in assay [8]. Further, the call in assay [10], in assay [12], in assay [13], in [14], in assay [15] and in [16] was inactive. Further, the Potency entry in assay [3], in [5], in [9] and in [11] was “inactive” throughout.
For `CC(=O)c1ccc2ccc3ccccc3c2c1`, the call in [1], in [2], in assay [4], in assay [6], in assay [7] and in [8] was inactive. For the same molecule, the result in [10], in assay [12], in assay [14], in assay [19] and in [16] was inactive. The Potency entry in [3], in assay [17], in assay [18] and in assay [11] was “inactive” in each case. In addition, the figures for the Potency in assay [5] and in [9] were 31.5 µM (active) and 60.8 µM (active), respectively. Also, the activity change, positive = activation in [20] was 8.72%.
With `Cc1ccc(NC(N)=O)cc1`, the call in [1], in [2], in assay [4], in assay [6], in [7] and in [8] was inactive. Also, the result in assay [10], in assay [12], in assay [13], in [14], in assay [15] and in assay [16] was inactive. Besides, the Potency entry in [3], in assay [5], in assay [9] and in [11] was “inactive” in each case.
With `Cc1cc(C)c(N)c(Cl)c1`, the result in assay [1], in [2], in assay [4], in [6], in assay [7] and in [8] was inactive. Besides, the result in [10], in assay [12], in assay [13], in assay [14], in [15] and in assay [16] was inactive. For the same molecule, the Potency result in assay [3], in assay [5], in [9] and in assay [11] was “inactive” in each case.
In the case of `CC(O)CCCCn1c(=O)c2c(ncn2C)n(C)c1=O` (centres undefined), the result in [1], in assay [2], in assay [4], in assay [6], in assay [7] and in assay [8] was inactive. The call in [10], in [12], in assay [13], in assay [14], in assay [15] and in assay [16] was inactive. Also, the Potency entry in [3], in assay [5], in [9] and in assay [11] was “inactive” in each case.
For `CC/C=C\CCOC(=O)c1ccccc1`, the molecule was classed as inactive in assay [1], in assay [2], in assay [4], in assay [6], in [7] and in assay [8]. For the same molecule, the call in [10], in assay [12], in [15], in assay [19] and in assay [16] was inactive. The Potency in assay [3] is 68.6 µM (active); in assay [5], 7.1 µM (active). Besides, the Potency entry in assay [9], in assay [17], in [18] and in assay [11] was “inactive” in each case. For the same molecule, the activity change, positive = activation in [20] is 5.28%.
As to `CC(C)(C)OC(=O)c1ccccc1C(=O)O`, the result in assay [1], in assay [2], in [4], in assay [6], in assay [7] and in assay [8] was inactive. Moreover, the result in [10], in [12], in assay [13], in assay [14], in assay [15] and in assay [16] was inactive. The Potency result in assay [3], in assay [5], in assay [9] and in assay [11] was “inactive” each time.
As for `CN(C)c1ccncc1`, the molecule was classed as inactive in assay [1], in [2], in [4], in assay [6], in assay [7] and in assay [8]. Also, the result in assay [10], in [12], in assay [13], in assay [14], in [15] and in assay [19] was inactive. Also, the call in assay [16] was inactive. In addition, the Potency result in assay [3], in [5], in [9] and in assay [11] was “inactive” in each case. Moreover, the activity change, positive = activation in [20] is -2.4%.
